Data: PubChem BioAssay (NCI)
This is part of a sample that, as a whole, favours compounds with a hit. Of some 83,000 tested, about 20% had one in any assay.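 Single-dose data. Exposure time 48 hours. Values below 10 considered active.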 Active and inactive are the calls of the source.

The compounds below were run on UO-31 renal (assay: NCI-60 one-dose screen, 48 h (100 = growth as untreated, 0 = no growth, -100 = all killed)). Conditions: 10 µM unless noted.
For O=C1C(Cl)=C(Nc2ccc3cn[nH]c3c2)C(=O)c2ccccc21, the growth was -97.7% (active). For COc1cc(/C=C/C(=O)/C=C/c2ccc(-n3ccnc3C)cc2)ccc1O, the growth was 4.27% (active). In the case of Nc1cc(Cl)cc2cccnc12, the growth is reported as 67.9% (inactive). In the case of CN(C)CCOc1ccc(/C(=C(/CCCl)c2ccccc2)c2ccccc2)cc1, the growth is reported as 26.5% (inactive). For Nc1cc(N)c(N=Nc2ccc(S(=O)(=O)O)cc2)cc1N=Nc1ccc(-c2ccc(N=Nc3ccc(O)c(C(=O)O)c3)cc2)cc1, the growth was 79.8% (inactive). For Cn1cc(-c2noc(-c3cn(C)c4ncc(F)cc34)n2)c2ccccc21, the growth was 61.7% (inactive). Nc1ccc(NC(=O)c2ccccc2)c2c1C(=O)c1ccccc1C2=O was tested, and the growth was 74.2% (inactive).

Each compound was assayed on TK-10 renal in the same assay as above. Conditions: 10 µM unless noted.
For COc1ccc2c(c1)c(-c1noc(-c3cn(C)c4ncc(F)cc34)n1)cn2C, the growth was 86.2% (inactive). With O=C(N/N=C\c1cc(Cl)ccc1O)N/N=C/c1cc(Cl)ccc1O the growth was 55.4% (inactive). O=C(O)c1ccccc1C(F)(F)F was tested, and the growth was 111% (inactive). With CS(=O)(=O)c1cccnn1 the growth was 109% (inactive). O=C(Nc1ccc(Oc2ccc(F)cc2)c(Cl)c1)c1cccnn1 was tested, and the growth was 64.4% (inactive). For CCC(Br)(CC)C(=O)c1ccc(OCC(=O)O)c(Cl)c1Cl, the growth was 125% (inactive). NC(=O)c1cccc(-c2ccc(S(=O)(=O)Nc3ccc4c(c3)N(C(=O)C3CC3)CCC4)cc2)c1 was tested, and the growth was 77.8% (inactive). For C#CCC(C(=O)OCC)C(=O)OCC, the growth was 98.7% (inactive). O=[N+]([O-])c1cc(CCl)ccc1OCCBr was tested, and the growth was 101% (inactive).
